Results as given in ChEMBL document CHEMBL1201862, “PubChem BioAssay data set” (2004).
Among all 400,000 compounds or so, about 2,100 (0.53%) were called active. Inconclusive results (about 14%) are left out. The sample holds actives, similar compounds and a random draw of the others, so the mix is not that of the screen. The rule behind the calls is not given here.

What follows are compounds tested against Ataxin-2 (Homo sapiens) (UniProt Q99700) (assay: qHTS for Inhibitors of ATXN expression.).
Sequence of Ataxin-2 (Homo sapiens) (Q99700 whole entry): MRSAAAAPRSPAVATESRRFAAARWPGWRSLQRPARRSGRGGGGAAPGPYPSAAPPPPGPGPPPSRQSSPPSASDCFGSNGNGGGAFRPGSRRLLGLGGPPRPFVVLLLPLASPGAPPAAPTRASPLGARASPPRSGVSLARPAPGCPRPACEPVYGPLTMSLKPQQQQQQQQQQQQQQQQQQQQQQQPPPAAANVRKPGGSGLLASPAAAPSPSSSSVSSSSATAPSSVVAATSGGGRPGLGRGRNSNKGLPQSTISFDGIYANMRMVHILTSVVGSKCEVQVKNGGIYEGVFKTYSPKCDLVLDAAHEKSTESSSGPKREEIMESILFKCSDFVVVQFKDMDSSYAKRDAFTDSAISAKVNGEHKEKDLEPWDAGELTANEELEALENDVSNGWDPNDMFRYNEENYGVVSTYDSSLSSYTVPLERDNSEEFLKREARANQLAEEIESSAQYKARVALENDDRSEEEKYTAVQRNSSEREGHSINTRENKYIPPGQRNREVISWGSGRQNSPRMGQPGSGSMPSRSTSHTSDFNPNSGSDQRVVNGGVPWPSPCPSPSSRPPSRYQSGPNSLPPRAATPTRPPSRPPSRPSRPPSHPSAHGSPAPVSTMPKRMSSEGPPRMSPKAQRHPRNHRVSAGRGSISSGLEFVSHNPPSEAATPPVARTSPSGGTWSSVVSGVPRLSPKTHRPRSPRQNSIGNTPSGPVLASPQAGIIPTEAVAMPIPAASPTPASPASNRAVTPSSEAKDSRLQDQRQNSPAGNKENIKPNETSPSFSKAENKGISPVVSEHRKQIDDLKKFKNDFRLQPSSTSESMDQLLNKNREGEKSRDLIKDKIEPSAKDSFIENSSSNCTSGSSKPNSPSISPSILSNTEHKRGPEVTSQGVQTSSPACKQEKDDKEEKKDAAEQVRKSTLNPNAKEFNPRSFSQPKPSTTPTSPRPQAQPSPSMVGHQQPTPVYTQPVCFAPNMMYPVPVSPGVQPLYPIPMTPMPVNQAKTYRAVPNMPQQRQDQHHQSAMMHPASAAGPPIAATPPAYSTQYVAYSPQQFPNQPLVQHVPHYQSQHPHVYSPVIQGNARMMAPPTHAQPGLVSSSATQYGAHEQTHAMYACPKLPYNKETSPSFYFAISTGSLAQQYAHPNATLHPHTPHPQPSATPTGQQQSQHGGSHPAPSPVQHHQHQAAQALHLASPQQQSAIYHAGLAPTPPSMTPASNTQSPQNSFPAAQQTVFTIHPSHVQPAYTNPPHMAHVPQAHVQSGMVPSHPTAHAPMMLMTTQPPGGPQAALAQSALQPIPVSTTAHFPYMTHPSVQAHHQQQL
Type: functional
For `CC(=O)c1ccccc1NCC(=O)Nc1ccc(C)cc1`, the Potency was “inactive”. `CC1=CC(C)(C)Nc2ccc(OC(=O)C(C)N3C(=O)c4ccccc4C3=O)cc21` (stereo not drawn) was tested, and the Potency was 39.8 µM (active). For `CC(NC(=O)OC(C)(C)C)C(=O)NC(CCC(=O)OCc1ccccc1)C(N)=O` (stereo not drawn), the Potency was “inactive”. With `CCOC(=O)c1cc2c(=O)n3ccccc3nc2n(C(C)C)/c1=N\C(=O)c1c(-c2c(F)cccc2Cl)noc1C` the Potency was “inactive”. `Cc1cccc(NC(=O)CNC(=O)Cn2ncc(Cl)c(Cl)c2=O)c1C` was tested, and the Potency was 21.2 µM (active). For `Cn1c(=O)oc2cc(S(=O)(=O)N3CCCC3)ccc21`, the Potency was “inactive”. `CC(=O)Nc1ccc(-c2ccnc(-c3ccc(NC(C)=O)cc3)n2)cc1` was tested, and the Potency was “inactive”. `CCc1nnc(NC(=O)CSc2n[nH]c3c4ccccc4nc-3n2)s1` was tested, and the Potency was “inactive”. `N#C/C(=C/c1ccc(F)cc1)c1nnc(NC(=O)c2ccccc2)s1` was tested, and the Potency was “inactive”. In the case of `CCOC(=O)c1cc2c(=O)n3ccccc3nc2n(CC(C)C)/c1=N\C(=O)COc1ccc(Cl)cc1`, the Potency is reported as “inactive”. With `O=C(CSc1ccccc1)N1CCN(C(=O)c2ccco2)CC1` the Potency was “inactive”. With `Nc1c(C(=O)NCc2ccco2)c2nc3ccccc3nc2n1CCc1ccc(F)cc1` the Potency was “inactive”. For `Cc1c(CCC(=O)NCCCN2CCCC2=O)c(=O)oc2c(C)c(O)ccc12`, the Potency was “inactive”. `COc1ccc(-n2sc3ccccc3c2=O)cc1` was tested, and the Potency was 22.4 µM (active). `O=c1oc2c(CN3CCOCC3)c(O)ccc2cc1-c1ccccc1` was tested, and the Potency was “inactive”. With `CCN1CCN(c2nc(Nc3cc(OC)ccc3OC)nc(Nc3cc(OC)ccc3OC)n2)CC1` the Potency was “inactive”. `C[C@@H]1CN([C@@H](C)CO)C(=O)CCCn2nncc2CO[C@H]1CN(C)Cc1ccc(-c2ccccc2)cc1` was tested, and the Potency was 28.2 µM (active). For `O=C1NC(=O)/C(=C\c2ccc(OCc3cccc([N+](=O)[O-])c3)cc2)N1`, the Potency was “inactive”. With `Cn1c(Cl)cnc1C1CC(=O)c2cc(Cl)ccc2O1` (stereo not drawn) the Potency was 39.8 µM (active). In the case of `Cc1ccc(-c2nn3c(C)nnc3s2)cc1NC(=O)c1ccc(-c2ccc(Cl)cc2Cl)o1`, the Potency is reported as 8.91 µM (active). With `Cc1cc2nc(/C=C/c3nc4cc(C)c(C)cc4[nH]3)[nH]c2cc1C` the Potency was “inactive”. For `CCN(Cc1ccccc1)C(=O)CSc1ccccc1C(=O)O`, the Potency was “inactive”. For `Cc1cc(NCCO)c2cc(O)ccc2n1`, the Potency was “inactive”. `COC(=O)c1cccc(C(=O)NCc2nc(-c3cccc(NC(=O)c4ccoc4C)c3)oc2C)c1` was tested, and the Potency was 31.6 µM (active). In the case of `CC1CCN(C(=O)c2ccc3c(c2)C(=O)c2ccccc2-3)CC1`, the Potency is reported as “inactive”. `Nc1ccc2c3c(cccc13)C(=O)N(c1ccccc1)C2=O` was tested, and the Potency was “inactive”. For `COc1ccc(-c2c(C)c3ccc(O)c(CN4CCCC(C)C4)c3oc2=O)cc1OC` (stereo not drawn), the Potency was “inactive”. `FC(F)(F)c1ccc(Cl)c(-n2c(S)nnc2-c2cc(C3CC3)[nH]n2)c1` was tested, and the Potency was “inactive”. With `CC[n+]1c(/C=C2/C=C(C)CC(C)(C)C2)sc2ccc(OC)cc21` the Potency was 39.8 µM (active). `CC(=O)Nc1ccc(C2=NN(c3ccccc3)C(c3ccccc3)C2)cc1` (stereo not drawn) was tested, and the Potency was “inactive”. `O=C(Nc1ccc2cccnc2c1)c1ccc(Br)cc1` was tested, and the Potency was “inactive”. In the case of `Cc1ccc(C(=O)NCC(=O)N/N=C/c2cccs2)cc1[N+](=O)[O-]`, the Potency is reported as “inactive”. `CN1/C(=C/C=C/c2n(C)c3cc([N+](=O)[O-])c([N+](=O)[O-])cc3[n+]2C)C(C)(C)c2ccccc21` was tested, and the Potency was 7.94 µM (active). In the case of `CCCCn1nc(NC(=O)COC)c2cc3cc(OC)ccc3nc21`, the Potency is reported as “inactive”. `Cc1nn2c(nc(N3CCCCC3)c3ccccc32)c1C=O` was tested, and the Potency was “inactive”. With `CC(C)(C)c1ccc(C(=O)NCCn2c(N)c(C#N)c3nc4ccccc4nc32)cc1` the Potency was “inactive”. In the case of `COc1ccccc1OCCCC(=O)NCc1ccco1`, the Potency is reported as “inactive”. With `Cc1csc(NC(=O)c2c(-c3ccccc3)noc2C)n1` the Potency was “inactive”. In the case of `CCOC(=O)CSC1=N/C(=C/c2ccc(-n3cncn3)cc2)C(=O)N1C(C)=O`, the Potency is reported as “inactive”. `Cc1sc(Cc2nc(O)cs2)nc1-c1ccccc1` was tested, and the Potency was “inactive”. With `Cc1ccc(Nc2nc(-c3ccccc3)cs2)nc1` the Potency was “inactive”. With `c1ccc(-c2cn3c(n2)CCc2ccc4cccnc4c2-3)cc1` the Potency was 39.8 µM (active). In the case of `O=C(CN1C(=O)COc2ccc(S(=O)(=O)NC3CCCC3)cc21)Nc1ccc(Cl)cc1`, the Potency is reported as 44.7 µM (active). For `CCN(CC)c1ccc(C(=O)c2cnc(/N=C/N(C)C)s2)cc1`, the Potency was “inactive”. `Cc1cccc(C)c1OCCn1c(C2CC(=O)N(Cc3ccc(F)cc3)C2)nc2ccccc21` (stereo not drawn) was tested, and the Potency was 39.8 µM (active). With `N#Cc1c(N2CCCC2)ccc(Br)c1Cl` the Potency was “inactive”. For `Fc1ccc(-n2c(-c3cccs3)nc3nc4ccccc4nc32)cc1`, the Potency was “inactive”. `CCN(CC)c1ccc2c(C)c(Cl)c(=O)oc2c1` was tested, and the Potency was “inactive”. With `O=C(Nc1ccc(C(F)(F)F)cc1)c1cc(S(=O)(=O)NC2CCCCCC2)ccc1F` the Potency was 35.5 µM (active). With `O=C(CN1CCCC1)Nc1ccc(Br)cc1` the Potency was “inactive”. `CNc1c2cccc(C)c2nc2c(C(=O)NCCN(C)C)cccc12` was tested, and the Potency was 0.794 µM (active). In the case of `Cc1csc2ncc(C(=O)N3CCc4ccccc43)c(=O)n12`, the Potency is reported as “inactive”. `N#CC1=C(N)Oc2cc(O)c(Cl)cc2C1c1ccccc1F` (stereo not drawn) was tested, and the Potency was “inactive”. With `Cc1ccc(-c2nc3ccc(C)cn3c2Cc2cccc(F)c2)cc1` the Potency was 35.5 µM (active). `CC1CCc2cc(F)ccc2N1C(=O)CCl` (stereo not drawn) was tested, and the Potency was 29.9 µM (active). In the case of `Cc1ccc(C(=O)Nc2ccc3c(c2)OCO3)cc1NC(=O)c1ccco1`, the Potency is reported as “inactive”. For `C=CCOC(=O)C(=O)/C=C/c1coc2ccccc2c1=O`, the Potency was “inactive”. For `COc1ccccc1Nc1nn2c(=O)c3ccc(C(=O)NCCC4=CCCCC4)cc3nc2s1`, the Potency was 6.31 µM (active). For `S=C(c1ccc(-c2ccc(Br)cc2)o1)N1CCCCC1`, the Potency was “inactive”. For `Cc1nc2ccccc2nc(C)c1=NOCc1cccc(F)c1`, the Potency was “inactive”. With `CC#CCN(Cc1ccco1)C(=O)C1CCC(=O)N(CCc2cccc(F)c2)C1` (stereo not drawn) the Potency was “inactive”. In the case of `CCN(CC)c1ccc(/C=C(\C#N)c2ccccn2)cc1`, the Potency is reported as “inactive”. For `Cc1ccc2c(Cl)cc(Cl)c(OCC(=O)NC(C)(C)C)c2n1`, the Potency was “inactive”. For `COc1cccc(S(=O)(=O)N(C)C[C@@H]2OCc3cnnn3CCCC(=O)N([C@@H](C)CO)C[C@H]2C)c1`, the Potency was “inactive”. For `O=C(Nc1nnc(C(F)(F)F)s1)c1c(F)cccc1F`, the Potency was “inactive”. `Cc1cc(=O)oc2cc(NS(=O)(=O)c3ccc(F)cc3)ccc12` was tested, and the Potency was “inactive”. In the case of `CCc1ccc([C@@H]2CC=C(C(=O)O)[C@H](c3ccc(C(C)(C)C)cc3)N2S(=O)(=O)c2ccc(C)cc2)cc1`, the Potency is reported as 35.5 µM (active). For `CCc1noc(C)c1C(=O)NNC(=O)COc1ccc(Br)cc1`, the Potency was “inactive”. `CCOc1ccc(C(=O)Oc2cc(C)nc(O)c2[N+](=O)[O-])cc1OCC` was tested, and the Potency was “inactive”. In the case of `Cc1ccc(C(=O)N2CCN(Cc3ccc4c(c3)OCO4)CC2)cc1S(=O)(=O)N1CCOCC1`, the Potency is reported as “inactive”. With `CN(C)C=O.CN(C)c1ccc(/C=C/c2nc3ccccc3c(=O)n2-c2ccc(C(=O)O)cc2)cc1` the Potency was “inactive”. In the case of `CCN1/C(=C/C=C/c2oc3ccc(-c4ccccc4)cc3[n+]2CC)Oc2ccc(-c3ccccc3)cc21`, the Potency is reported as 29.9 µM (active). With `COc1ccccc1NC(=O)c1sc2nc(C)cc(C)c2c1N` the Potency was “inactive”. For `Clc1ccc(C(c2ccccc2)c2c[nH]c3ccccc23)s1` (stereo not drawn), the Potency was 31.6 µM (active). For `O=C(Nc1nnc(-c2ccc3c(c2)CCCC3)o1)c1ccccc1`, the Potency was 39.8 µM (active). `CCOc1ccc(CCNC(=O)c2cccc(NC3=NC4CS(=O)(=O)CC4S3)c2)cc1` (stereo not drawn) was tested, and the Potency was “inactive”. With `Cc1ccc(NC(=O)CC2Nc3ccccc3NC2=O)cc1C` (stereo not drawn) the Potency was “inactive”. `COC(=O)c1c(C)nc(C)c(C(=O)OC)c1-c1ccc(OC)cc1` was tested, and the Potency was “inactive”. In the case of `C=CC[C@@H](CC(=O)N(CCO)Cc1ccccc1)C(=O)N[C@H](COC(=O)[C@@H](CC=C)CC(=O)OC(C)(C)C)Cc1c[nH]c2ccccc12`, the Potency is reported as 35.5 µM (active). `Cc1ccc(CCC(=O)Nc2ccc(Br)cc2)o1` was tested, and the Potency was “inactive”. With `O=C(c1ccc2nc(-c3ccccc3)c(-c3ccccc3)nc2c1)N1CCCCC1` the Potency was “inactive”. In the case of `O=C(O)c1ccc(-n2cc(-c3cc4ccccc4oc3=O)nc2S)cc1`, the Potency is reported as “inactive”. `O=C(COC(=O)/C=C/c1ccc(Br)o1)NC1CCCCC1` was tested, and the Potency was “inactive”. In the case of `NC(Cc1ccc(F)cc1)c1csc(Nc2ccc(C(F)(F)F)cn2)n1` (stereo not drawn), the Potency is reported as 35.5 µM (active). For `CCC(C)c1ccc(S(=O)(=O)N2CCN(C(C)CC(=O)O)CC2)cc1` (stereo not drawn), the Potency was “inactive”. In the case of `COc1ccc(CCNC(=O)c2ccc3c(Cl)c4c(nc3c2)CCCC4)cc1OC`, the Potency is reported as 31.6 µM (active). `N#Cc1cccc(NC(=O)CN2C(=O)NC(Cc3ccccc3)C2=O)c1` (stereo not drawn) was tested, and the Potency was “inactive”. For `CCOc1ccc2nc(O)c(CN(Cc3ccco3)C(CC)c3nnnn3Cc3ccccc3)cc2c1` (stereo not drawn), the Potency was 20 µM (active). In the case of `CN(Cc1ccccc1)S(=O)(=O)c1ccc(N2CCOCC2)nc1`, the Potency is reported as “inactive”. `O=C(O)/C=C\C(=O)Nc1ccc(OC(F)F)cc1` was tested, and the Potency was “inactive”. `CC(C)(C)[S+]([O-])N1Cc2cc(C(=O)NCc3ccc4c(c3)OCO4)nc(-c3cccc(-c4cc5ccccc5o4)c3)c2[C@@H]1CCO` (stereo partly drawn) was tested, and the Potency was 31.6 µM (active). With `CCc1ccccc1NC(=O)CN(C)C(=O)Cn1ncc(Cl)c(Cl)c1=O` the Potency was 35.5 µM (active). With `Cc1nn(CC(=O)N2CCN(c3ccc(Cl)cc3)CC2)c(=O)c2cccn12` the Potency was “inactive”. With `COc1ccc(CNC(=O)c2c(Nc3ccccc3C)sc(C(=O)c3ccccc3)c2N)cc1` the Potency was 35.5 µM (active). For `O=C(NCCCN1CCOCC1)c1cc2nc(-c3ccco3)cc(C(F)(F)F)n2n1`, the Potency was “inactive”. `S=C(NCCCN1CCOCC1)NC1CC1` was tested, and the Potency was “inactive”. For `COc1ccccc1N1CCN(C(=O)Cn2ncc3c2-c2cc(C)ccc2OC3)CC1`, the Potency was 22.4 µM (active). In the case of `CCc1ccc(C2c3c(-c4cc(C)ccc4O)n[nH]c3C(=O)N2Cc2cccnc2)cc1` (stereo not drawn), the Potency is reported as 39.8 µM (active). For `COc1ccc(CNCCSc2nnnn2C)c(OC)c1OC`, the Potency was “inactive”. In the case of `Cc1ccc(-n2c(=O)c(C#N)cc3c(=O)n4ccccc4nc32)cc1C`, the Potency is reported as “inactive”. For `N#CCSc1ccc2nc(-c3ccccc3)cn2n1`, the Potency was “inactive”. In the case of `C=CCNC(=O)CSc1ncc2c(n1)-c1c(csc1SC)CC2`, the Potency is reported as “inactive”. In the case of `O=C(NCCOc1ccccc1Cl)C(=O)c1c[nH]c2ccccc12`, the Potency is reported as “inactive”.
